The results in this text go back to ChEMBL document CHEMBL3988442, “University of Dundee, Small-Polar-MMV Screening Library” (2021).

What all share (parameters): scale not given: direction of the effect not stated beside the values
The target in assay [1] is Protein translocase subunit SecA (Escherichia coli (strain K12)) (UniProt P10408). The experiment in a line: Assay to Identify E. coli SecA ATPase Inhibitors. Format: functional. Particulars: 30 µM.
Assay [2] concerns the target T1, Ubiquitin-activating enzyme e1, putative (Leishmania donovani (strain BPK282A1)) (UniProt E9BSI1).
T1 sequence (whole entry): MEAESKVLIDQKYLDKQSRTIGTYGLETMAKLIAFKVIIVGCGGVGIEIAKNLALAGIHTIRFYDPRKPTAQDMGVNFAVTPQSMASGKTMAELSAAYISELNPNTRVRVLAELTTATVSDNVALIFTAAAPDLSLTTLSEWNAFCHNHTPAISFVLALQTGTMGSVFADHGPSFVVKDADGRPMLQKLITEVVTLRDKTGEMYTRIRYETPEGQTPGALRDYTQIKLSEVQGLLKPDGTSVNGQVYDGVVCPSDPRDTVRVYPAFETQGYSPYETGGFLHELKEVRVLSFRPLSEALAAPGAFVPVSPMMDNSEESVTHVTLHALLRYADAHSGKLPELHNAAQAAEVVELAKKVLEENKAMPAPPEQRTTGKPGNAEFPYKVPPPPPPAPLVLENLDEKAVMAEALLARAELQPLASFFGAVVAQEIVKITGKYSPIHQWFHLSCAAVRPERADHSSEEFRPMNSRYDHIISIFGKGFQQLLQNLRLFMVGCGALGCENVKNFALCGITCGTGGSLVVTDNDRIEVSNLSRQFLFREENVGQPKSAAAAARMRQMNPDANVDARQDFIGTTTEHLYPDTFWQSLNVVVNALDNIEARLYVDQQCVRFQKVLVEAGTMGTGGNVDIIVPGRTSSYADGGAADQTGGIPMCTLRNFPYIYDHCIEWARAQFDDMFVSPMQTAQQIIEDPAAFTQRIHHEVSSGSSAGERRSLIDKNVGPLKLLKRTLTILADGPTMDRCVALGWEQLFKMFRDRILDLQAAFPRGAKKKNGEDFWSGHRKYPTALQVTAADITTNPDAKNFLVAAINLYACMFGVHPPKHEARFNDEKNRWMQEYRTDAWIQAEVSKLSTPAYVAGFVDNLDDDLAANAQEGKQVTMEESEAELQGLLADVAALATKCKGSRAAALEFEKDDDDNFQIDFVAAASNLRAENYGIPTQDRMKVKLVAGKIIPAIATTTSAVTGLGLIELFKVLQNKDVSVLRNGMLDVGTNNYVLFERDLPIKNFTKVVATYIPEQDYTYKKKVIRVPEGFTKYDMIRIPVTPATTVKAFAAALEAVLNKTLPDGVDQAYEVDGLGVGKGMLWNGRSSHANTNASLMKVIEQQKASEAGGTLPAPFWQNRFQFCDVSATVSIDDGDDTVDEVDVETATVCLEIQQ
The experiment in a line: Leishmania donovani Ubiquitin Activating Enzyme (LdE1). Format: functional. Particulars: 30 µM.

For assay [3], the target named is AMP-activated protein kinase, AMPK (Homo sapiens) (UniProt P54646+O43741+P54619+Q9UGJ0+Q9Y478+Q13131+Q9UGI9). The experiment in a line: AMP-dependent Kinase enzyme assay. An in vitro enzyme assay that detects ADP turnover that is directly proportional to AMPK activity. This uses naive AMPK that is activated during the assay with MK-8722. Particulars: 30 µM. The assay is classed as functional.

Assay [4] deals with Sialic acid-binding Ig-like lectin 9 (Homo sapiens) (UniProt Q9Y336). The experiment in a line: Hs-Siglec9 ALPHAscreen SOP 20170721. Particulars: 10 µM.
Sequence of Sialic acid-binding Ig-like lectin 9 (Homo sapiens) (Q9Y336 whole entry): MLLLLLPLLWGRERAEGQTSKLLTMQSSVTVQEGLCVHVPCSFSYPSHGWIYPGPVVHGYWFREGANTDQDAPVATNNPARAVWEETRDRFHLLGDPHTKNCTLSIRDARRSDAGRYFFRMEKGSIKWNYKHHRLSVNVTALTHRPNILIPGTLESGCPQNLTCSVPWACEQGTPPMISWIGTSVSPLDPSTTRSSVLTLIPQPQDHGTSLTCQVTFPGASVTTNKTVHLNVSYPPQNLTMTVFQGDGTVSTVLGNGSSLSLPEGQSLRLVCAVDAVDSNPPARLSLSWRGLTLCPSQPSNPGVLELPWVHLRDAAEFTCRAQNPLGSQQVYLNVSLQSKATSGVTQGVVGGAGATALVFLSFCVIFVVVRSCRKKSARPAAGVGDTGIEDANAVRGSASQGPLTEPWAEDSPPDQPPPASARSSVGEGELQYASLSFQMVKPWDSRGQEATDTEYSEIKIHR
A further assay has as its system Trypanosoma cruzi. The assay can be described thus: Trypanosoma cruzi phosphomannomutase and mannose-1-phosphate guanylyltransferase assay. The assay is classed as functional. Particulars: 10 µM.
Assay [5] has as its target T2, Arginase-2, mitochondrial (Homo sapiens) (UniProt P78540).
T2 sequence (whole entry): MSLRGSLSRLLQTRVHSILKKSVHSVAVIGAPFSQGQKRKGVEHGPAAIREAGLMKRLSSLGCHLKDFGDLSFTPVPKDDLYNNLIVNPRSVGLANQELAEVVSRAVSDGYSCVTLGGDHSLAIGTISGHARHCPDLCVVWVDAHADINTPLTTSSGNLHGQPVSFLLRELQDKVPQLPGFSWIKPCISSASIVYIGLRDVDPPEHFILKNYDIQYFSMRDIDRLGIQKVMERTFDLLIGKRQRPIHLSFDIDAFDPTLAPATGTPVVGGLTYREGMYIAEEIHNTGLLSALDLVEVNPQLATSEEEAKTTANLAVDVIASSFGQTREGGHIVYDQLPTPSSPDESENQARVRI
The experiment in a line: in vitro enzyme assay to detect the production of urea directly proportional to the activity of Arginase II. Note: in the data most compounds retested in dose-response had high values. The assay is classed as functional. Particulars: 33.3 µM.

The target in assay [6] is T3, Proteasome subunit beta (Trypanosoma cruzi) (UniProt O96673).
T3 sequence (whole entry): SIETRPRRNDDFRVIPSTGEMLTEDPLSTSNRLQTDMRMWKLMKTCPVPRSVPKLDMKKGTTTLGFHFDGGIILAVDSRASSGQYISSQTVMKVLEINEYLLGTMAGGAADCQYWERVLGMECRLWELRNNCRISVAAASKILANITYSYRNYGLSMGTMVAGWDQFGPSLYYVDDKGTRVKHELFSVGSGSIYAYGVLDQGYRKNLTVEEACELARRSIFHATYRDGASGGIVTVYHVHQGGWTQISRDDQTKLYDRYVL
The assay can be described thus: Trypanosoma cruzi proteasome chymotrypsin-like activity (TcProtChymo) assay. Note: in the data most compounds retested in dose-response had high values. The assay is classed as functional. Particulars: 9.37 µM.

For a further assay, the species on record is Homo sapiens. The assay can be described thus: To identify inhibition of the IFN signalling (Jak-Stat) pathway via expression of an eGFP reporter gene under the control of an IFN-stimulated response element (ISRE) containing MxA promoter. Format: functional. Particulars: 30 µM.
For assay [7], the target named is T4, Tyrosyl-tRNA synthetase, putative (Trypanosoma cruzi (strain CL Brener)) (UniProt Q4DSP6).
T4 sequence (whole entry): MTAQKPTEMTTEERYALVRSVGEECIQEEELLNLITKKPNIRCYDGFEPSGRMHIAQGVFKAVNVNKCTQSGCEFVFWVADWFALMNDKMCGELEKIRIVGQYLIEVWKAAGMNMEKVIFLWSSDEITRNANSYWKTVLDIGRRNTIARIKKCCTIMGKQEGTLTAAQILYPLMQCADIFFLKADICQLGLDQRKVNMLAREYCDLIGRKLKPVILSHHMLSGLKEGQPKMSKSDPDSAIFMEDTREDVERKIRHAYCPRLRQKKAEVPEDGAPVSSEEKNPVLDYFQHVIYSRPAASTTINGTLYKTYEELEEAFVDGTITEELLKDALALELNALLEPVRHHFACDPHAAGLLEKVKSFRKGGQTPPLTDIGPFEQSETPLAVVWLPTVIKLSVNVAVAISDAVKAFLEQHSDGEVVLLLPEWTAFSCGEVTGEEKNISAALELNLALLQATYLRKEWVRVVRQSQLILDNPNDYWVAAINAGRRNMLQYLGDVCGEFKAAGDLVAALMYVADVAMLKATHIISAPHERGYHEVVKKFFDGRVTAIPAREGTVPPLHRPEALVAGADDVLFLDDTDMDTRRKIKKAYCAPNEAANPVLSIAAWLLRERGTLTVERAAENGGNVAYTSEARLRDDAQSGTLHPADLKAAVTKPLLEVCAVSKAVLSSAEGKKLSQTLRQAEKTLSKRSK
The experiment in a line: Trypanosoma cruzi tyrosyl tRNA synthetase (TcYRS) _High Tyrosine SOP. Note: in the data most compounds retested in dose-response had high values. Format: functional. Particulars: 30 µM.

The target of assay [8] is T4, Tyrosyl-tRNA synthetase, putative (Trypanosoma cruzi (strain CL Brener)). The experiment in a line: Trypanosoma cruzi tyrosyl tRNA synthetase (TcYRS) SOP. Particulars: 30 µM. The assay is classed as functional.
In assay [9] the target is Chromo domain-containing protein 1 (Saccharomyces cerevisiae (strain ATCC 204508 / S288c) (Baker's yeast)) (UniProt P32657). The assay can be described thus: ScCHD-1 Enzyme Inhibition Assay. Note: in the data most compounds retested in dose-response had high values. Format: functional. Particulars: 30 µM.
Sequence of Chromo domain-containing protein 1 (Saccharomyces cerevisiae (strain ATCC 204508 / S288c) (Baker's yeast)) (P32657 whole entry, the tested form may be a part): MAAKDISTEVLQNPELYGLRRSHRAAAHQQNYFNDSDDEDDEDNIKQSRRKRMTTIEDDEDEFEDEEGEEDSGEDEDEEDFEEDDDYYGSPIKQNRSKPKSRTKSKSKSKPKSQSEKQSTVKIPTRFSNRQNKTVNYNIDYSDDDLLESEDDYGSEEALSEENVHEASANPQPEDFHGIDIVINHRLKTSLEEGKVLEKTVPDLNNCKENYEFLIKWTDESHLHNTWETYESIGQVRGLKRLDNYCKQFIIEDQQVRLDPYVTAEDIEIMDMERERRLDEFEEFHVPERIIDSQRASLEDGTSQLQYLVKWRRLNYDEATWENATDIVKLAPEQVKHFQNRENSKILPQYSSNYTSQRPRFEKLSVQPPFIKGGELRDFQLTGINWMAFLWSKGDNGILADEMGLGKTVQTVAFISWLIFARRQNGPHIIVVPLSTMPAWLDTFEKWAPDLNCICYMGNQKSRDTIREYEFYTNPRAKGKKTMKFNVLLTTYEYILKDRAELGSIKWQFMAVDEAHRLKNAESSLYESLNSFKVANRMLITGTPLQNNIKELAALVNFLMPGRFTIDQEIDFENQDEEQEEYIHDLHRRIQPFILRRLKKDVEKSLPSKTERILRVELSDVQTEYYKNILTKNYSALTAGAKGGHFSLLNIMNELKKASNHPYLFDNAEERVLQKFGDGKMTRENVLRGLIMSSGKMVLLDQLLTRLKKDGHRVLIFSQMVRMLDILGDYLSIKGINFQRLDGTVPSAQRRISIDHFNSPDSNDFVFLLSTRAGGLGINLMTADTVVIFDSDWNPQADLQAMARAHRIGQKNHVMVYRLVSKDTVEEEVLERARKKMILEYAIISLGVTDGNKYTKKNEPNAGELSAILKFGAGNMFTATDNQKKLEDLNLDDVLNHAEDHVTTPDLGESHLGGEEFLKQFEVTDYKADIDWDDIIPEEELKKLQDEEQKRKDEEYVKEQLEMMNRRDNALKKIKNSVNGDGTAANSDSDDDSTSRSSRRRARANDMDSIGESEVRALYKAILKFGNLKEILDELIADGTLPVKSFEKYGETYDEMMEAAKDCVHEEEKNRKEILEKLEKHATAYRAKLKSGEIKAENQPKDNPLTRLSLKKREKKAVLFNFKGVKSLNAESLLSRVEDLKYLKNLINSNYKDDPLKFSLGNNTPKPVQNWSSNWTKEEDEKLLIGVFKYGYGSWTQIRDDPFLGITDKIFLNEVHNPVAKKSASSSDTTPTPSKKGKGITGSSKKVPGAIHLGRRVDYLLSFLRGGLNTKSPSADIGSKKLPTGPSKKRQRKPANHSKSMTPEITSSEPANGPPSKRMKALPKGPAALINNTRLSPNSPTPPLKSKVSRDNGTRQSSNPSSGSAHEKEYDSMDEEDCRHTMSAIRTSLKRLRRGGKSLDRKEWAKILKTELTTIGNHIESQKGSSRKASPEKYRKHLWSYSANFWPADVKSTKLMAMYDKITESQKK

For some of these results: Potency and affinity values are given separately.

Sequence of Protein translocase subunit SecA (Escherichia coli (strain K12)) (P10408 whole entry): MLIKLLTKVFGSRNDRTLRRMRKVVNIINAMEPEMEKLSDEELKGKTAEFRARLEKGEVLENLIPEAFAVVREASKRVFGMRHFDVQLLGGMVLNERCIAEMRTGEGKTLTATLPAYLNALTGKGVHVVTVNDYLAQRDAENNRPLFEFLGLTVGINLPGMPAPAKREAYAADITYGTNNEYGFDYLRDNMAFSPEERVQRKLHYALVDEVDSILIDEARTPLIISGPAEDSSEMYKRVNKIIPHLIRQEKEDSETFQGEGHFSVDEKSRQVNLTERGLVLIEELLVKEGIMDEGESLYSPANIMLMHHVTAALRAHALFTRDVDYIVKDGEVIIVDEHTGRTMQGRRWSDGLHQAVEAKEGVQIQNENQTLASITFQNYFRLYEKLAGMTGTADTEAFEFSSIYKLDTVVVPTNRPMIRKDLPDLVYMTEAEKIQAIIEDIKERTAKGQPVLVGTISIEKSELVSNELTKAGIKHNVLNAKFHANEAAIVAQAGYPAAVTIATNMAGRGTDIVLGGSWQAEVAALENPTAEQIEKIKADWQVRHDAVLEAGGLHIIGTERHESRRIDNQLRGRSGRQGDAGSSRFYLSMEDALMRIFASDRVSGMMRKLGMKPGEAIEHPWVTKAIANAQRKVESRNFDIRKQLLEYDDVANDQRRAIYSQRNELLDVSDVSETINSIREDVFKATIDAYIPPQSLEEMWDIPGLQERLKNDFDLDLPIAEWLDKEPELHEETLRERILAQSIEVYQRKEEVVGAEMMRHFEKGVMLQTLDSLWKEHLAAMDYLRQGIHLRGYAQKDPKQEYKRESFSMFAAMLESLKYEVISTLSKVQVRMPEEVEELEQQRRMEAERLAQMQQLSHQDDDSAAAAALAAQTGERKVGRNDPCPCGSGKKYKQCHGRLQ

For `Cn1ncc2c1CCCC2NCc1ccc(Cl)s1` (stereo not drawn), the Percent Effect in assay [1] was -4.36%; in [2] it was 13%; in [3], -34.6%; in [4], -13.6%; in the assay on Trypanosoma cruzi, -1.08%; in assay [5], 2.74%. Moreover, the Percent Effect is 12.2% in assay [6]; 9.39% in the assay filed under Homo sapiens; 6.67% in assay [7]; 11.8% in assay [8]; -19.4% in assay [9].

For `CC(C)c1noc(C(C)N2CCN(CCO)CC2)n1` (stereo not drawn), the Percent Effect was 0.448% in assay [1]; 21.6% in [2]; -14.5% in assay [3]; -3.22% in assay [4]; -3.68% in the assay on Trypanosoma cruzi; -9.22% in assay [5]. Further, the Percent Effect was 12.2% in assay [6]; 16.1% in the assay listed under Homo sapiens; 5.42% in assay [7]; 6.17% in [8]; -0.137% in assay [9].

Regarding `CCN1C(=O)C(C)(C)c2cc(NC(=O)c3ccco3)ccc21`, the Percent Effect in [1] is -5.66%; in assay [2], 10.4%; in [3] it was 17.2%; in [4], 5.8%; with Trypanosoma cruzi it was 1.48%; in assay [5], -13.8%. The Percent Effect in assay [6] was 12.7%; in the assay listed under Homo sapiens, 19.7%; in assay [7] it was 12.9%; in assay [8] it was 21%; in assay [9] it was 0.612%.

Consider `Cc1ccc(CN2CCn3c(C(=O)N(C)C)cnc3C2)s1`, for which the Percent Effect in [1] was -2.48%; in [2], 10.7%; in [3], 8.35%; in [4] it was -0.423%; in the assay on Trypanosoma cruzi, -4.53%; in assay [5], 3.5%. In addition, the Percent Effect is 7.67% in assay [6]; 3.77% in the assay filed under Homo sapiens; 3.19% in assay [7]; 8.97% in assay [8]; -5.78% in [9].

On to `COCc1nn(C(C)C)c2c1CCN(Cc1ccc(C)s1)C2`, for which the Percent Effect in assay [1] was -2.06%; in assay [2] it was 2.74%; in assay [3], -1.91%; in [4], -1.63%; with Trypanosoma cruzi, 0.198%; in assay [5], 5.99%. Moreover, the Percent Effect in assay [6] is 7.62%; in the assay filed under Homo sapiens it was 1.17%; in assay [7], 2.08%; in assay [8], 3.7%; in assay [9] it was -2.29%.

As for `O=C(Cn1cc(I)cn1)N1CCc2ccccc2C1`, the Percent Effect in assay [1] is 0.654%; in [2], -12%; in [3] it was 6.11%; in assay [4], 2.56%; with Trypanosoma cruzi, -2.55%; in assay [5], -10%. For the same compound, the Percent Effect in assay [6] is 6.1%; in the assay listed under Homo sapiens it was 2.17%; in assay [7], 2.12%; in assay [8], -2.56%; in assay [9] it was -2.67%.

On to `Cc1cc(C(=O)NCc2ccnc(N(C)C)c2)c(C)o1`, for which the Percent Effect is -4.79% in [1]; 23.4% in [2]; -3.99% in assay [3]; -6.37% in [4]; -5.24% in the assay on Trypanosoma cruzi; -1.42% in [5]. Besides, the Percent Effect in [6] is 8.62%; in the assay listed under Homo sapiens, -12%; in assay [7] it was 4.85%; in assay [8] it was 12.2%; in assay [9], -10.6%.

Consider `CC(=O)N(C)c1nc(CN2CCOC(Cn3cccn3)C2)cs1` (stereo not drawn), for which the Percent Effect in assay [1] was 1.46%; in assay [2], 8.11%; in assay [3], -1.27%; in [4], 15.7%; with Trypanosoma cruzi it was 3.09%; in [5], 17.1%. For the same compound, the Percent Effect in assay [6] is 15.9%; in the assay filed under Homo sapiens it was 10.3%; in assay [7], 4.76%; in assay [8], 12.2%; in assay [9], -5.18%.
